Measured values published in ChEMBL document CHEMBL3433997, “St. Jude Leishmania screening dataset” (2016).

What was measured:
Format in all cases: functional
[1] = target: Solute carrier family 2, facilitated glucose transporter member 1 (Homo sapiens) (UniProt P11166); experiment: ST_JUDE_LEISH: Cytotoxicity at 2uM final concentration against transgenic Leishmania Mexicana promastigotes LmGLUT1 that are glucose transport deficient and complemented with the human glucose transporter GLUT1. Activity is measured by DNA content using SYBR green in vitro
[2] = target: Hexose transporter 1 (Plasmodium falciparum) (UniProt O97467); experiment: ST_JUDE_LEISH: Cytotoxicity at 2uM final concentration against transgenic Leishmania Mexicana promastigotes LmPfHT that are glucose transport deficient and complemented with the Plasmodium falciparum hexose transporter. Activity is measured by DNA content using SYBR green in vitro
[3] = target: Glucose transporter (Leishmania mexicana) (UniProt O61059); experiment: ST_JUDE_LEISH: Cytotoxicity at 2uM final concentration against transgenic Leishmania Mexicana promastigotes LmGT2 that are glucose transport deficient and complemented with the L. Mexicana glucose transporter 2. Activity is measured by DNA content using SYBR green in vitro

Solute carrier family 2, facilitated glucose transporter member 1 (Homo sapiens), sequence (P11166 whole entry): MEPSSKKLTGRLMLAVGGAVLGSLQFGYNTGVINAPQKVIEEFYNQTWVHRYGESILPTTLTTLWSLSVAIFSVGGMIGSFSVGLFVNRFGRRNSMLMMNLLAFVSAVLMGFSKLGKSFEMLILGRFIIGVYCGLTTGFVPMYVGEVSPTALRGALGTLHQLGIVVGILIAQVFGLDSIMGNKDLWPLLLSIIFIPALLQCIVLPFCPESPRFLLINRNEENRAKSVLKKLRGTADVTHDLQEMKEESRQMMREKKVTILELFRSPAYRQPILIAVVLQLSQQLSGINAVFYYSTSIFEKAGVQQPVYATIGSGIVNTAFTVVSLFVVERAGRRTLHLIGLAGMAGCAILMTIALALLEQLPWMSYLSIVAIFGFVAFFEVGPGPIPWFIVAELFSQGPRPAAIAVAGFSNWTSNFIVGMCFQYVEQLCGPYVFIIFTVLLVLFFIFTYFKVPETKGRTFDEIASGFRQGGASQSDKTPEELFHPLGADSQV

| Structure (SMILES) | inhibition [1] [%] | inhibition [2] [%] | inhibition [3] [%] |
| --- | --- | --- | --- |
| Cn1cccc1C(=O)Nc1cccc(-c2nn3ccccc3c2-c2ccnc(Nc3ccc4c(c3)OCCO4)n2)c1 | 4.74 | 9.05 | -1.17 |
| Oc1ccccc1CCNCC1CCc2ccccc2C1 (centres undefined) | -0.47 | -0.01 | 0.73 |
| N=C(NCCc1ccccc1Cl)c1ccc2ccccc2c1 | -1.42 | -1.63 | -2.06 |
| Cc1cc(Nc2ccncc2)n2nc(C)c(-c3ccccc3Cl)c2n1 | 2.97 | 1.58 | 6.28 |
| COc1ccc(NC(=O)/C=C/c2ccccc2Cl)cc1OCCN1CCC(N(C)C)CC1 | 2.23 | 1.6 | 1.83 |
| Cc1cccc(S(=O)(=O)Nc2cccc(CCN3CCC(N4CCCCC4)CC3)c2)c1 | 3.99 | -1.11 | 0.97 |
| COc1ccc2nccc([C@@H](O)CN3CCC(NC/C=C/c4cccnc4)CC3)c2c1 | 1.71 | 2.98 | 2.59 |
| CCCC(=O)c1cnc2c(I)cccc2c1Nc1ccccc1C | 3.51 | 4.24 | 3.57 |
| COc1ccc(CNCc2ccc(-c3cccc(-c4nc5cccc(C)c5[nH]4)c3)cc2)cc1 | 2.87 | 1.37 | 0.41 |
| Fc1cccc(C=NN=c2cc[nH]c3ccccc23)c1 | 9.03 | 6.41 | 6.88 |
| NCc1cccc(-c2ccc(CNC3CCN(Cc4ccccc4)CC3)cc2)c1 | 6.37 | 2.02 | -1.34 |
| CN1CCCN(Cc2cccc(-c3ccc(NC(=O)c4cccc(Cl)c4)cc3)c2)CC1 | 71.1 | 80 | 69.1 |
| COc1ccc(-c2ccnc(-c3cccc(-c4ccccn4)n3)c2)cc1 | 7.03 | 24.9 | 2.98 |
| Nc1ccnc2ccc(NC(=O)CCCCCc3ccccc3)cc12 | 1.43 | 0.96 | 1.99 |
| N#Cc1cccc(C(=O)Nc2ccc(-c3cccc(CN4CCCC4)c3)cc2)c1 | 55.6 | 6.55 | 7.42 |
| NC1CCN(Cc2ccc(-c3ccc(-c4nc5cc(F)ccc5[nH]4)cc3)cc2)C1 (centres undefined) | 6.38 | 4.78 | -0.01 |
| O=C(/C=C/c1cccc(Cl)c1)N1CCC(C(O)CN2CCC3(CC2)CN(C(=O)/C=C/c2cccc(Cl)c2)c2ccccc23)CC1 (centres undefined) | 0.54 | 1.87 | 0.82 |

| Structure (SMILES) | inhibition [1] [%] | inhibition [2] [%] | inhibition [3] [%] |
| --- | --- | --- | --- |
| COc1ccc(O)c(Cc2cnc3nc(N)[nH]c(=O)c3c2C)c1 | 1.02 | 0.5 | 4.01 |
| O=C(Nc1cccc(F)c1)N1CCC(NS(=O)(=O)c2ccc(Br)cc2)CC1 | 4.47 | 4 | 2.63 |
| COc1cc(NCCCNC(=O)c2cc3c(Cl)cc(Cl)cc3[nH]2)nc2ccccc12 | 2.04 | 6.51 | 0.77 |
| O=c1cc(NCCCNCc2cc(Cl)cc(Cl)c2OCc2ccccc2)[nH]c2ccccc12 | 5.54 | 2.83 | 4.41 |
| CCOc1cc(C)ccc1N(C1CCN(CCCCNC(=O)c2ccc(-c3ccc(C(F)(F)F)cc3)cc2)CC1)S(=O)(=O)c1ccccc1 | 0.32 | 1.25 | -0.57 |
| Cc1cccc2nc(-c3cccc(-c4ccc(NC(=O)Cc5c[nH]cn5)cc4)c3)[nH]c12 | -1.66 | -0.73 | -0.58 |
| Nc1nccc2ccc(-c3ccc(OCc4ccccc4)cc3)cc12 | 0.87 | 2.36 | 1.39 |
| CCn1cc2c3c(cc(C(=O)N[C@@H](Cc4ccccc4)[C@H](O)CNCc4cccc(OC)c4)cc31)N(C)S(=O)(=O)CC2 | 1.89 | 3.02 | 2.18 |
| CC(C)C[C@@H](/C=N/N1CCNC1=O)NC(=O)[C@H](CC(C)C)NC(=O)c1ccc(OCCN2CCOCC2)cc1 | 0.84 | 6.5 | 0.69 |
| COc1ccc(Nc2ncc3c(-c4cccc(NC(=O)Cc5cccc(O)c5)c4)c[nH]c3n2)cc1OC | -1.87 | 1.51 | 3.39 |
| COc1ccc2nccc([C@@H](O)CN3CCC(NCc4cc5c(F)ccc(F)c5[nH]4)CC3)c2c1 | 21.9 | 29.8 | 2.77 |
| O=C(Nc1ccc(Oc2ccccc2)cc1)N(CCN1CCCC1)Cc1ccc(-c2ccc(CN3CCNCC3)cc2)cc1 | 0.02 | 1.54 | 0.38 |
| O=C(NCCCCN1CCC(c2ccc3c(c2O)CCCC3)CC1)c1ccc(-c2ccc(Cl)cc2)cc1 | 1.35 | 1.06 | 2.37 |
| O=C1OC(c2ccccc2)(c2ccccc2)CN1CC1CCN(Cc2ccc(O)c(Cl)c2)CC1 | 70 | 70.4 | 32.2 |
| C=CCOc1ccc(C(=O)Nc2nonc2-c2ccc(OC)c(OC)c2)cc1 | 1 | 1.23 | 1.78 |
| NC(=O)c1cccc(C(=O)Nc2ccc(-c3cccc(-c4nc5cc(C(F)(F)F)ccc5[nH]4)c3)cc2)c1 | 0.39 | -0.82 | -2.19 |
